Experimental data published in PubChem BioAssay (NCI).
About 79,000 compounds went through this panel and 15% of them were active in at least one assay; those are over-represented in the sample as a whole. Calls of active or inactive are those of the source. Cut-off read from the data, not from the text of the source: active = growth inhibition above about 70%; inactive = the rest.

Columns and labels:
[1] = NCI Yeast Anticancer Drug Screen. Data for the rad52 strain (AID 147);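 note: 0% = growth of vehicle-treated control cultures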; conditions: S. cerevisiae rad52 mutant growth inhibition, stronger effect = higher value
Procedure, shortened: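 Inhibition of yeast growth, referenced to vehicle controls, was the measured output for a strain with defective DNA damage repair.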

[2] = NCI Yeast Anticancer Drug Screen. Data for the wt1 strain (AID 149);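 note: 0% = growth of vehicle-treated wt1 cultures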; conditions: S. cerevisiae wt1 strain (SPY 50644) growth inhibition, stronger effect = higher value
Procedure, shortened: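 Yeast wt1 strain exposed to compounds; growth inhibition measured relative to vehicle-treated controls.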

[3] = NCI Yeast Anticancer Drug Screen. Data for the rad50 strain (AID 155);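 note: 0% = growth of vehicle-only cultures of the same strain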; conditions: S. cerevisiae rad50 strain growth inhibition, stronger effect = higher value
Procedure, shortened: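 Yeast carrying a defined DNA repair defect were exposed to test compounds, and growth was compared with vehicle-treated controls to give percent inhibition.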

[4] = NCI Yeast Anticancer Drug Screen. Data for the mec2-1 strain (AID 157); conditions: S. cerevisiae mec2-1 strain, stronger effect = higher value
Procedure, shortened: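 Each compound was tested on mec2-1 yeast, a strain altered in DNA damage repair or cell cycle control. Growth inhibition is reported relative to vehicle.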

[5] = NCI Yeast Anticancer Drug Screen. Data for the rad14 strain (AID 159);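 note: 0% = growth of vehicle-treated control cultures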; conditions: S. cerevisiae rad14 strain growth inhibition, stronger effect = higher value
Procedure, shortened: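 Yeast cells carrying a defined DNA-repair defect were exposed to compounds, and growth inhibition was calculated relative to vehicle-treated control cultures.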

[6] = NCI Yeast Anticancer Drug Screen. Data for the sgs1 mgt1 strain (AID 161);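 note: 0% = growth of cultures given vehicle only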; conditions: S. cerevisiae sgs1 mgt1 strain, stronger effect = higher value
Procedure, shortened: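 Test agents were incubated with a DNA-repair-mutant yeast strain. Growth was then read and compared against vehicle-treated controls.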

[7] = NCI Yeast Anticancer Drug Screen. Data for the CLN2oe strain (AID 163);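 note: 0% = growth of vehicle-only control cultures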; conditions: S. cerevisiae CLN2oe strain, stronger effect = higher value
Procedure, shortened: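 First, the altered yeast strain was treated with each compound; second, its growth was measured; finally, inhibition was derived by comparison with vehicle controls.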

[8] = NCI Yeast Anticancer Drug Screen. Data for the cln2 rad14 strain (AID 165);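 note: 0% = growth equal to vehicle treated cultures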; conditions: S. cerevisiae cln2 rad14 strain, stronger effect = higher value
Procedure, shortened: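 Test compounds were added to cln2 rad14 yeast cultures; inhibition of growth was then determined by comparison with vehicle treatment.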

[9] = NCI Yeast Anticancer Drug Screen. Data for the bub3 strain (AID 167); conditions: S. cerevisiae bub3 mutant strain, stronger effect = higher value
Procedure, shortened: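 Compounds were applied to a genetically altered yeast strain carrying a cell-cycle control defect. Growth inhibition was scored against vehicle-treated controls.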

[10] = NCI Yeast Anticancer Drug Screen. Data for the wt2 strain (AID 169);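 note: 0% = growth of vehicle-treated yeast cultures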; conditions: S. cerevisiae wt2 strain growth inhibition, stronger effect = higher value
Procedure, shortened: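 The panel's yeast strains carry defined changes in DNA repair or cell cycle genes. Each strain is grown with compound, and growth loss is scored relative to vehicle.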

[11] = NCI Yeast Anticancer Drug Screen. Data for the sgs1 strain (AID 173);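 note: 0% = growth of vehicle-only control cultures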; conditions: S. cerevisiae sgs1 mutant, stronger effect = higher value
Procedure, shortened: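 Vehicle-treated cultures served as reference for growth inhibition of a yeast strain altered in DNA damage repair or cell cycle control after compound exposure.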

[12] = NCI Yeast Anticancer Drug Screen. Data for the mlh1 rad18 strain (AID 175); conditions: S. cerevisiae mlh1 rad18 strain growth inhibition, stronger effect = higher value
Procedure, shortened: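 Inhibition values reflect reduced growth of mutant yeast versus vehicle-treated controls following compound exposure; the mutations affect DNA damage repair.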

[13] = NCI Yeast Anticancer Drug Screen. Data for the rad18 strain (AID 177); conditions: S. cerevisiae rad18 mutant growth inhibition, stronger effect = higher value
Procedure, shortened: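 Steps: expose repair-mutant yeast to compound; measure growth; express as inhibition relative to vehicle control.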

[14] = NCI Yeast Anticancer Drug Screen. Data for the rad50EPP+ strain (AID 151);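 note: 0% = growth of vehicle-treated control cultures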; conditions: S. cerevisiae rad50 mutant strain, stronger effect = higher value
Procedure, shortened: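 Genetically defined yeast (rad50EPP+, DNA damage repair alteration) is grown with compound, and inhibition of growth is expressed relative to vehicle-treated controls.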

[15] = NCI Yeast Anticancer Drug Screen. Data for the mgt1 strain (AID 153); conditions: S. cerevisiae mgt1 mutant growth inhibition, stronger effect = higher value
Procedure, shortened: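 In the mgt1 strain, test compounds were added and growth inhibition was determined relative to vehicle-treated controls.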

[16] = NCI Yeast Anticancer Drug Screen. Data for the mlh1 strain (AID 171);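 note: 0% = growth of vehicle-treated control cultures of the same strain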; conditions: S. cerevisiae mlh1 strain growth inhibition, stronger effect = higher value
Procedure, shortened: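 Inhibition values reflect reduced yeast growth in the presence of compound, referenced to vehicle controls, using a strain chosen for its alteration in DNA repair or cell cycle control.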

[17] = at 5.0 µM (retest, dose inferred, filed as 0.5)
[18] = at 50.0 µM (retest, dose inferred, filed as 5.0)

Measured: growth inhibition

Cc1ccc(SSc2ccc(C)cc2[N+](=O)[O-])c([N+](=O)[O-])c1
active: [1]; at 33.0 µM 77% | [1]; at 100.0 µM 86% | [2]; at 100.0 µM 83% | [3]; [18] 90% | [3]; at 100.0 µM 86% | [4]; [18] 94% | [4]; at 50.0 µM 78.7% | [4]; at 100.0 µM 86% | [5]; at 33.0 µM 74% | [5]; at 100.0 µM 85% | [6]; [18] 95% | [7]; at 100.0 µM 72% | [8]; [18] 86% | [9]; at 33.0 µM 84% | [9]; [18] 94% | [9]; at 100.0 µM 87% | [10]; at 33.0 µM 82% | [10]; at 100.0 µM 85% | [11]; at 33.0 µM 91% | [11]; at 100.0 µM 86% | [12]; [18] 80% | [13]; at 100.0 µM 83%
inactive: [1]; at 1.2 µM 5% | [1]; at 3.7 µM 19% | [1]; at 11.0 µM 38% | [2]; at 1.2 µM -2% | [2]; at 3.7 µM 4% | [2]; at 11.0 µM 16% | [2]; at 33.0 µM 50% | [3]; at 1.2 µM 8% | [3]; at 3.7 µM 15% | [3]; [17] 54% | [3]; at 11.0 µM 33% | [3]; at 33.0 µM 68% | [3]; at 50.0 µM 69.5% | [4]; at 1.2 µM -5% | [4]; at 3.7 µM 2% | [4]; [17] 57% | [4]; at 11.0 µM 26% | [4]; at 33.0 µM 66% | [5]; at 1.2 µM -6% | [5]; at 3.7 µM -10% | [5]; at 11.0 µM 10% | [6]; [17] -8% | [7]; at 1.2 µM -11% | [7]; at 3.7 µM 0% | [7]; at 11.0 µM -9% | [7]; at 33.0 µM -5% | [8]; [17] 37% | [9]; at 1.2 µM -3% | [9]; at 3.7 µM -3% | [9]; [17] 26% | [9]; at 11.0 µM 2% | [10]; at 1.2 µM -15% | [10]; at 3.7 µM -6% | [10]; at 11.0 µM 21% | [11]; at 1.2 µM 0% | [11]; at 3.7 µM 14% | [11]; at 11.0 µM 46% | [12]; [17] 35% | [12]; at 50.0 µM 44.7% | [13]; at 1.2 µM -18% | [13]; at 3.7 µM -14% | [13]; at 11.0 µM 19% | [13]; at 33.0 µM 53%

[N-]=[N+]=NC1CC(n2ccc(=O)[nH]c2=O)OC1COC(c1ccccc1)(c1ccccc1)c1ccccc1 (stereo not drawn)
inactive: [2]; at 1.2 µM 1% | [2]; at 3.7 µM 4% | [2]; at 11.0 µM 11% | [14]; at 1.2 µM 1% | [14]; at 3.7 µM 0% | [14]; at 11.0 µM 0% | [14]; at 33.0 µM -2% | [14]; at 100.0 µM -7% | [15]; at 1.2 µM 0% | [15]; at 3.7 µM 3% | [15]; at 11.0 µM 16% | [3]; at 1.2 µM 1% | [3]; at 3.7 µM 3% | [3]; at 11.0 µM 48% | [3]; at 50.0 µM 41.8% | [4]; at 1.2 µM -3% | [4]; at 3.7 µM -1% | [4]; [17] 18% | [4]; at 11.0 µM 27% | [5]; at 1.2 µM 2% | [5]; at 3.7 µM 5% | [5]; at 11.0 µM 18% | [6]; [17] 15% | [6]; at 50.0 µM 50.5% | [7]; at 1.2 µM -4% | [7]; at 3.7 µM -4% | [7]; at 11.0 µM 26% | [8]; [17] 33% | [9]; at 1.2 µM 0% | [9]; at 3.7 µM -2% | [9]; [17] 8% | [9]; at 11.0 µM 15% | [10]; at 1.2 µM 0% | [10]; at 3.7 µM -1% | [10]; at 11.0 µM 23% | [16]; at 1.2 µM 0% | [16]; at 3.7 µM 2% | [16]; at 11.0 µM 25% | [11]; at 1.2 µM 0% | [11]; at 3.7 µM 2% | [11]; at 11.0 µM 17% | [12]; at 50.0 µM 50.6% | [13]; at 1.2 µM 3% | [13]; at 3.7 µM 13% | [13]; at 11.0 µM 52%
active: [2]; at 33.0 µM 89% | [2]; at 100.0 µM 91% | [15]; at 33.0 µM 76% | [15]; at 100.0 µM 80% | [3]; [17] 76% | [3]; at 33.0 µM 93% | [3]; [18] 82% | [3]; at 100.0 µM 83% | [4]; at 33.0 µM 86% | [4]; [18] 79% | [4]; at 50.0 µM 89.7% | [4]; at 100.0 µM 85% | [5]; at 33.0 µM 77% | [5]; at 100.0 µM 81% | [6]; [18] 80% | [7]; at 33.0 µM 89% | [7]; at 100.0 µM 80% | [8]; [18] 81% | [8]; at 50.0 µM 88.9% | [9]; at 33.0 µM 85% | [9]; [18] 76% | [9]; at 50.0 µM 89.8% | [9]; at 100.0 µM 83% | [10]; at 33.0 µM 81% | [10]; at 100.0 µM 80% | [16]; at 33.0 µM 71% | [16]; at 100.0 µM 77% | [11]; at 33.0 µM 84% | [11]; at 100.0 µM 86% | [12]; [17] 74% | [12]; [18] 86% | [13]; at 33.0 µM 94% | [13]; at 100.0 µM 87%
